Test results taken from PubChem BioAssay AID504374 (National Center for Advancing Translational Sciences (NCATS), 2011).
“And” between values parts separate entries of the source, which are not always exact repeats. Equal entries are not always repeated. The campaign covered roughly 1,500 compounds. About 100 (6.7%) were called active. Inconclusive results (about 7%) are left out. This excerpt belongs to a sample that is enriched for actives. Unmarked numbers belong to inactive results. Calls follow the shape of the dose curve; as a rule, active = well fitted inhibition curve with a large enough effect; inconclusive = small, poorly fitted or top-dose-only effect, or effect the other way; inactive = flat fitted curve, though single readings scatter.

Each compound was assayed against Runt-related transcription factor 1 (Homo sapiens) + Core-binding factor subunit beta (Homo sapiens) (UniProt Q01196+Q13951) (assay: qHTS Assay for Compounds Blocking the Interaction Between CBF-beta and RUNX1 for the Treatment of Acute Myeloid Leukemia: Hit Validation). Details: AlphaScreen CBFb-His/RUNX1-biotin binding; series mostly up to 59.8 µM; activity, negative = inhibition: at the top concentration.
Chain of Runt-related transcription factor 1 (Homo sapiens) + Core-binding factor subunit beta (Homo sapiens) (Q01196 whole entry, looked up): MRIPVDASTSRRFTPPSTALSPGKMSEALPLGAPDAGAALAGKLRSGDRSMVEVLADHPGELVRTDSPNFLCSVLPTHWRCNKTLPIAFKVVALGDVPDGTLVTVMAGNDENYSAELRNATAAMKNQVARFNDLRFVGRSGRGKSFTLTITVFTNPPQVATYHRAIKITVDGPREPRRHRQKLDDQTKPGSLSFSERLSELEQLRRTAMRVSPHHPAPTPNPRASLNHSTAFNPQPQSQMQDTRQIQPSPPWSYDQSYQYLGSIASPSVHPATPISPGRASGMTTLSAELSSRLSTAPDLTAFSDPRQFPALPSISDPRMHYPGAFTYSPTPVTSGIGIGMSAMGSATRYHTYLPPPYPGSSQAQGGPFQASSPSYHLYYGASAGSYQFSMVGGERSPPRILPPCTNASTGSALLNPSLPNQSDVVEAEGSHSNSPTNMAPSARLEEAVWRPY
Chain of Runt-related transcription factor 1 (Homo sapiens) + Core-binding factor subunit beta (Homo sapiens) (Q13951 whole entry, looked up): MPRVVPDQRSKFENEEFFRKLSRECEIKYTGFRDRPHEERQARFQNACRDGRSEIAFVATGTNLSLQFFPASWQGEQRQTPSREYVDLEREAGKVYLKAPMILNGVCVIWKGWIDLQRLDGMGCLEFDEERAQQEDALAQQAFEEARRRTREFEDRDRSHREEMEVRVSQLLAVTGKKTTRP
Outline: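 Compounds were added to a premixed CBF-beta-His/RUNX1-biotin complex (30 nM each, 20 min) for 15 min. Nickel and streptavidin AlphaScreen beads followed for 90 min at room temperature, with emission at 440 nm […].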
% is scaled to controls: 0 for no effect and ±100 for the full control effect; potency is read from the fitted curve at half-maximal effect.
Also: nearly all actives have a fitted effect of over 60% in size.

Row | Compound | activity, negative = inhibition [%] | Potency
1 | c1ccc2sc(SCSc3nc4ccccc4s3)nc2c1 | -3.42 | –
2 | CC/C(=C(\c1ccccc1)c1ccc(OCCN(C)C)cc1)c1ccccc1 | – | 24.4 µM (active)
3 | O=C1CSC(=S)N1/N=C/c1ccc(O)c(O)c1O | – | 0.562 µM (active)
4 | CC(=O)Nc1nnc(CSCc2ccc(F)cc2)s1 | -1.58 | –
5 | CCOc1ccc(NC(=O)Nc2cc(C(C)C)c(O)cc2C)cc1 | -2.87 | –
6 | N#C/C(=C\c1ccc(OC(=O)c2ccccn2)cc1)C(N)=O | – | 4.34 µM (active)
7 | NNC(=O)c1ccc(COc2ccc([N+](=O)[O-])cc2)o1 | -7.53 | –
8 | COC(=O)C(=Cc1ccccc1[N+](=O)[O-])C(=O)OC | -2.17 | –
9 | Nc1ncccc1OCc1ccc(Cl)c(Cl)c1 | -2.93 | –
10 | COc1ccc(Oc2nc(-c3ccccn3)ncc2OC)cc1 | – | 12.6 µM (active)
11 | Oc1cccc(O)c1O | – | 3.97 µM (active)
12 | Nc1cccnc1Oc1ccccc1F | -2.77 | –
13 | CC(=O)C1C(=O)CC(c2ccc(Cl)cc2)CC1=O (stereo unspecified) | -0.716 | –
14 | CC1(C)C(CC2OCC(CN3CCCCC3)O2)[C@H]2CC[C@@H]1C2 (stereo partly specified) | -2.34 | –
15 | CCOC(=O)C1(C)C=C(Nc2cccc(OC)c2)C(=O)N1c1ccccc1 (stereo unspecified) | -13 | –
16 | O=c1[nH]cc(I)cc1I | – | 17.3 µM (active)
17 | Cc1cc(O)c(C=O)c2c1C(=O)Oc1c(COC(=O)/C=C/C(=O)O)c(O)c(C(=O)O)c(C)c1O2 | – | 11.2 µM (active)
18 | CC(Cc1c[nH]c2ccccc12)C(=O)O (stereo unspecified) | – | 12.2 µM (active)
19 | COc1ccc(NC(=O)CCC(=O)N/N=C/c2ccncc2)cc1 | 4.92 | –
20 | Cc1ccc(C)c(NC(=S)N(CCN(C)C)C(C)c2ccccn2)c1 (stereo unspecified) | – | 4.86 µM (active)
21 | O=S(=O)(Nc1cccc(CCc2ccccn2)c1)c1cc(Cl)ccc1Cl | -7.59 | –
22 | O=C(c1ccc(Cn2cc(Cl)c([N+](=O)[O-])n2)cc1)N1CCN(Cc2ccccc2)CC1 | -5.87 | –
23 | CCCCn1cc([N+](=O)[O-])nc1C | -5.88 | –
24 | CCOC(=O)/C(C#N)=C/Nc1cc(F)ccc1C | -3.99 | –
25 | Cc1nn2c(NCCOCCO)c3c(nc2c1-c1ccccc1)CCC3 | -12.7 | –
26 | CC(C)(C)c1csc(Sc2ccc([N+](=O)[O-])cn2)n1 | 3 | –

Row | Compound | activity, negative = inhibition [%] | Potency
27 | C/C(O)=C(\C#N)P(=O)(c1ccccc1)c1ccccc1 | 10.4 | –
28 | COc1cccc(C2Oc3ccccc3C3CC(c4cccs4)=NN32)c1 (stereo unspecified) | 4.22 | –
29 | Cc1ccc(/C=N/N2CCN(c3ccccn3)CC2)o1 | -6.58 | –
30 | CCOc1ccc(Nc2nc(N)nc(CSC(=S)N3CCOCC3)n2)cc1 | -12.1 | –
31 | COc1ccc(/C=N/NC(=S)Nc2cc(C(F)(F)F)ccc2Cl)cc1 | 10.6 | –
32 | CC1=NN(c2nc3ccccc3s2)C(O)(C(F)(F)F)C1 (stereo unspecified) | -0.882 | –
33 | COc1ccc(CCNC(=S)NCCc2ccc(OC)c(OC)c2)cc1OC | -3.02 | –
34 | CN(C)c1ccc(N2C(=O)CC(c3ccccc3)CC2=O)cc1 | -1.11 | –
35 | Cc1ccc2nc(-c3ccc(N)cc3)sc2c1 | 0.903 | –
36 | CCN(CC)c1ccc(/C=N/NC(=O)c2ccco2)c(O)c1 | – | 31.6 µM (active)
37 | CC(C)CC(=O)NC(=S)Nc1ccccc1N1CCCC1 | -17.3 | –
38 | O=C1CC(Sc2ccc(Cl)cc2)C(=O)N1c1ccc2c(c1)OCCO2 (stereo unspecified) | -12 | –
39 | CN1CCN(C(=O)Nc2cccc(-c3ccccc3)c2)CC1 | 1.01 | –
40 | COc1ccc(-c2nnsc2N2C(=O)c3ccccc3C2=O)cc1 | -3.86 | –
41 | CCOC(=O)CC(=O)CSc1nc(CC)c(C)cc1C#N | -13.7 | –
42 | CCCCC1C2C(=O)N(c3ccc(C)cc3)C(=O)C2ON1c1ccccc1 (stereo unspecified) | -2.92 | –
43 | COc1ccc(/C=N/NC(=O)c2cnccn2)c(OC)c1OC | -4.33 | –
44 | Cc1ccc(Cn2c(N/N=C/c3ccncc3)nc3c2c(=O)n(C)c(=O)n3C)cc1 | -3.34 | –
45 | C/C(=N\O)c1c(O)cc(-c2ccccc2)n(-c2ccccc2)c1=O | -1.85 | –
46 | CC(=O)Nc1ccc(OCCOc2ccc([N+](=O)[O-])cc2)cc1 | 0.185 | –
47 | O=C(/C=C/c1ccccc1)c1c[nH]c2ccccc12 | -1.47 | –
48 | CCOc1ccccc1/C=C(/C#N)C(N)=O | 2.38 | –
49 | CCOP(=O)(c1ccc(N(C)C)cc1)C(O)c1cccnc1 (stereo unspecified) | -3.85 | –
50 | O=c1[nH]nc(N/N=C/c2ccc(Cl)cc2Cl)c(=O)[nH]1 | -5.54 | –
51 | O=C(Nc1ccc(Cl)cc1)Nc1ccc(C(=O)N2CCOCC2)cc1 | -1.96 | –
52 | Cc1c2c(c(O)c3c(O)cccc13)C(=O)O[C@H]2C1C(N(C)C)C(O)=C(C(N)=O)C(=O)[C@H]1O (stereo partly specified) | – | 0.631 µM (active)

Row | Compound | activity, negative = inhibition [%] | Potency
53 | O=C(O)/C=C/C(=O)Nc1ccc(Cl)cc1C(=O)c1ccccc1 | -3.57 | –
54 | Nc1ccc2nc3c(=O)[nH]c(=S)[nH]c3nc2c1 | – | 2.51 µM (active)
55 | Cc1cccc(-c2n[nH]c(=S)n2/N=C/c2ccco2)c1 | -6.05 | –
56 | CCn1c(NC(=O)c2ccccc2F)c(-c2cccs2)c(=O)c2ccccc21 | -8 | –
57 | CCOc1ccc(Nc2c3ccccc3nc3ccccc23)cc1 | -13 | –
58 | CC(C)(C)c1ccc(NC(=S)NCc2cccnc2)cc1 | -3.62 | –
59 | Cn1c(=O)c2c(Nc3ccc(F)cc3)cc(=O)n(-c3ccccc3)c2n(C)c1=O | -4.15 | –
60 | Cc1ccc(NC(=O)CSc2n[nH]c(N)n2)cc1S(=O)(=O)N1CCOCC1 | -1.46 | –
61 | Nn1c(SCC(=O)Nc2ccc(S(N)(=O)=O)cc2)nnc1C(F)(F)F | 4.8 | –
62 | CN(C)NC(=S)NC1CCS(=O)(=O)C1 (stereo unspecified) | 1.34 | –
63 | COc1cccc(/C=N/NC(=O)C(C)Cn2cnc3ccccc32)c1 (stereo unspecified) | -0.552 | –
64 | Cc1ccncc1C(N)=O | -0.629 | –
65 | c1ccc(-c2ccccn2)nc1 | – | 7.94 µM (active)
66 | NC(Cc1ccc(O)c(O)c1)C(=O)O (stereo unspecified) | – | 1.12 µM (active)
67 | COC(=O)[C@H](CCSC)NC(=O)Nc1cc(OC)cc(OC)c1 | -12.2 | –
68 | CCC1(C)N=C(N)Nc2nc3cc(C)c(C)cc3n21 (stereo unspecified) | -2.57 | –
69 | Cc1ccc(Cn2nc(C)cc2C(=O)Nc2ccc(Cl)cc2)cc1 | -3.08 | –
70 | CCOC(=O)c1c(C)n(C)c2ccc(OC)c(NC(=O)CCN3CCC(Cc4ccccc4)CC3)c12 | -15.5 | –
71 | Cc1oc(S(=O)(=O)N2CCCCC2)cc1NC(=O)Nc1ccc(F)cc1 | -4.08 | –
72 | O=c1c(O)cccc2cc(O)c(O)c(O)c12 | – | 447 nM (active) and 631 nM (active)
73 | S=c1[nH]c2cc3ccccc3cc2[nH]1 | 10.7 | –
74 | COC(=O)c1ccc(S(=O)(=O)N(C2CCCCC2)C2CCCCC2)n1C | -5.96 | –
75 | O=C(CN1CCCc2ccccc21)N1CCc2ccccc21 | 7.88 | –
76 | c1ccc(-c2ccc(-c3ccccn3)nn2)nc1 | – | 2.82 µM (active)
